SIRT5 block = sirtuin-5 (human) deacylase inhibition; Purified SirT5, succinyl-peptide AMC, trypsin-coupled fluorescence; inhibition, % at 15 µM; hit rate 1.1% among 330,000; AID 652115; in the data active = inhibition above about 15%
dFosB activator = mouse delta FosB homodimer activation | P13346 | purified delta FosB, TAMRA-CDK5 oligo fluorescence polarization; percent of positive-control signal above neutral wells | activation, % at 25 µM | hit rate 0.99% among 340,000 | AID 493131;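 active = mean activation above about 17%, with every replicate also reaching it, limit read from the data, passing the limit was not always enough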
CDK5 p35 inh = inhibitors of human CDK5/p35 kinase; Q00535+Q15078; hit rate 0.01% among 330,000; AID 488839; Recombinant CDK5/p35, ADP-Glo luminescence, 60 min; inhibition, % at 10 µM;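 active = highest replicate inhibition of at least 50% and at least 75% of replicates reaching 50%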;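 also: plate controls were DMSO neutral control for no effect and GW8510 at 10 µM for full effect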
Target sequence (Q00535 whole entry, looked up): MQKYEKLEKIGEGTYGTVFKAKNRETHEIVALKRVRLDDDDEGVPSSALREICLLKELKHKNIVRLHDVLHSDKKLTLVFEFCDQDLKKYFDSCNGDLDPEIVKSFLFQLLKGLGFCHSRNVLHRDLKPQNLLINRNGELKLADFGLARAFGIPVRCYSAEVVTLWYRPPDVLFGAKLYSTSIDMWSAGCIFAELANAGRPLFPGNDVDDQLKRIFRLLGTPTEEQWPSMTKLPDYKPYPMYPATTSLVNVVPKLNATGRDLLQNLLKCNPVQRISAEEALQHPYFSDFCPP
Target sequence (Q15078 whole entry, looked up): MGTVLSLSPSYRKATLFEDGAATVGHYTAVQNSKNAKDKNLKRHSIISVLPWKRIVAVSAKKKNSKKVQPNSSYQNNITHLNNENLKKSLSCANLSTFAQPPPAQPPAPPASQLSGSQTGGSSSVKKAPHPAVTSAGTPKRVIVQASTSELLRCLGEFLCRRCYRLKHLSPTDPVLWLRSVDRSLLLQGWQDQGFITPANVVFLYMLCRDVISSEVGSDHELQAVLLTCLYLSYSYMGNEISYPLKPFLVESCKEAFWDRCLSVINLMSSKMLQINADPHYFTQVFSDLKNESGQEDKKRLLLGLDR
PglD inh = blocks C. jejuni PglD acetyltransferase activity; AID 602405; hit rate 0.098% among 360,000; inhibition, % at 12.5 µM; purified PglD enzyme, DTNB colorimetric CoA detection; in the data active = inhibition above about 16%, passing the limit was not always enough
PvdQ acylase = P. aeruginosa PvdQ acylase inhibition. AID 488965. hit rate 0.063% among 340,000. inhibition, % at 10 µM. purified PvdQ acylase, fluorescence plate reader; in the data active = inhibition above about 30%, passing the limit was not always enough;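 also: 0% = vehicle neutral wells and 100% = reference inhibitor wells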
FGF22 binding = binders of recombinant human FGF22 by thermal shift; Q9HCT0; hit rate 1.5% among 340,000; activity (Tm shift, normalised), % at 9.99 µM; SYPRO orange fluorescence; percent of sucrose octasulfate shift, DMSO zero;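 active = mean Tm shift, scaled 0 neutral to 100 positive control, at about 1.3% or above, every replicate too, limit read from the data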
* marks the source's active call; other numbers are inactive results; . = no result given; ! = not active in a repeat. This is a sample that favours compounds with a hit; in the whole collection about 2.8% have one here.

SMILES | SIRT5 block | dFosB activator | CDK5 p35 inh | PglD inh | PvdQ acylase | FGF22 binding
Cc1ccc(NC(=O)COCC(=O)Nc2ccc(C)cc2)cc1 | 0.0 | -0.8 | 1.6 | 5.3 | -7.8 | 0.0
C[C@@H](NC(=O)C[C@@H]1C[C@H]2c3cc(NC(=O)c4cccnc4)ccc3O[C@H]2[C@@H](CO)O1)c1ccccc1 | -2.0 | . | . | -0.5 | . | 0.1
CNC(=O)C[C@@H]1CC[C@@H]2[C@H](COc3ccc(NS(=O)(=O)c4ccccc4C)cc3C(=O)N2C)O1 | 3.3 | . | . | 4.4 | . | 0.1
COCC(=O)Nc1ccc2c(c1)C(=O)N(C)C[C@@H](OC)[C@H](C)CN(Cc1cccc(F)c1)[C@H](C)CO2 | -1.6 | . | . | -2.9 | . | -0.3
CCCc1ccc(-c2cc(NC(=O)CSc3nnc(N)s3)n(-c3ccccc3)n2)cc1 | 20.3* | -5.1 | 0.2 | 1.7 | -12.8 | 0.2
C=CCn1c(SCC(=O)c2ccc(O)c(O)c2)nnc1-c1ccc(OC)cc1 | -2.4 | -1.4 | -0.9 | -2.1 | 4.1 | -0.2
OCCNc1nc(Nc2cccc(O)c2)nc2ccccc12 | -2.0 | 10.4 | 2.6 | . | -12.1 | -0.3
CCC(=O)Nc1ccc2c(c1)C(=O)N(C)C[C@@H](OC)[C@H](C)CN(CC1CCOCC1)[C@@H](C)CO2 | . | . | . | -0.8 | . | .
CCOc1ccccc1-c1cc(C(=O)N/N=C/c2ccc(O)c(OC)c2)c2ccccc2n1 | . | 24.8* | 1.0 | . | 18.1 | .
COC(=O)[C@]1(Cc2ccccc2)N[C@H](CN(C)C(C)=O)[C@@H]2C(=O)N(C)C(=O)[C@@H]21 | . | 4.0 | -2.2 | -1.4 | -7.9 | 0.6
CC(C)Oc1ccc(C(=O)NCCCNC(=O)c2ccccn2)cc1 | 16.6* | -7.0 | 2.5 | -6.0 | -11.7 | 0.0
Cc1cnc(C(=O)NCCc2ccc(Cl)cc2)cn1 | 1.4 | 1.0 | 2.4 | 1.9 | 3.2 | 0.1
O=C(C=Cc1ccco1)c1cc(Cl)ccc1O | -0.2 | -18.5 | -0.5 | -7.1 | 44.7* | -0.1
O=[N+]([O-])c1ccc(C=NNc2ccccc2)cc1 | . | 6.3 | 1.4 | -2.1 | 8.9 | 0.3
O=C1CN(C(=O)CSc2nc(-c3ccc(Cl)cc3)cs2)c2ccccc2N1 | 15.0* | -0.2 | -4.0 | -2.4 | -22.3 | -0.2
Cc1cccc(NC(=O)CN2C(=O)N/C(=C/c3cc(C)n(C)c3C)C2=O)c1 | -0.3 | -0.3 | -1.7 | . | -17.6 | 43.8*
CN(C)CC#Cc1ccc([C@H]2[C@H]3CN(C(=O)c4ccc5c(c4)OCO5)CCCCN3[C@H]2CO)cc1 | 13.4 | . | . | 5.6 | . | 0.1
O=C(OCc1cc([N+](=O)[O-])cc2c1OCOC2)c1ccccn1 | 0.7 | 3.9 | -2.4 | . | 1.7 | 43.0*
CC(C)NC(=O)N1CC2(C1)[C@@H](c1ccccc1)[C@@H](CO)N2C(=O)C1CCCCC1 | -3.2 | . | . | . | . | .
COc1ccc(N=C2NC(=O)/C(=C\C=C\c3ccccc3)S2)cc1 | -0.5 | 2.0 | 1.0 | . | 8.4 | 43.6*
CC(=O)Nc1ccc(NC(=O)C(C)OC(=O)c2cccc(S(=O)(=O)N3CCCCCC3)c2)cc1 (stereo not drawn) | -1.9 | -0.5 | -1.0 | -4.4 | 9.5 | 0.0
Cc1sc(NC(=O)CCCC(=O)O)c(C(N)=O)c1-c1ccccc1 | 0.1 | 6.1 | 0.6 | . | -15.7 | 42.9*
CN1C(=O)c2cc(NC(=O)c3cccs3)ccc2OC[C@@H]2O[C@@H](CC(=O)O)CC[C@H]21 | -2.9 | . | . | 1.7 | . | -0.1
CCC(=O)N1C[C@@H](O)COC[C@H]2O[C@@H](CC(=O)N3CCCCC3)CC[C@@H]21 | 6.1 | . | . | 0.8 | . | -0.3
C[C@@H]1CN([C@H](C)CO)C(=O)c2cc(NC(=O)CCN3CCOCC3)ccc2O[C@@H]1CN(C)C(=O)Nc1cccc2ccccc12 | 8.9 | . | . | -1.5 | . | -0.2
SMILES | SIRT5 block | dFosB activator | CDK5 p35 inh | PglD inh | PvdQ acylase | FGF22 binding
CC(=O)c1cccc(NC(=O)CN(C)S(=O)(=O)c2ccccc2)c1 | -2.1 | 0.1 | -4.1 | 12.3 | 2.9 | 43.5*
C[C@H](CO)N1C[C@H](C)[C@@H](CN(C)CC2CCCCC2)Oc2ccc(NC(=O)Nc3ccc4c(c3)OCO4)cc2CC1=O | 15.9* | . | . | 0.9 | . | -0.4
COc1ccc(C(=O)COC(=O)CN2C(=O)c3ccccc3C2=O)c(OC)c1 | -3.3 | 19.3* | -2.0 | 4.2 | 2.1 | -0.2
COc1ccc(S(=O)(=O)Nc2ccc3c(c2)C(=O)N([C@H](C)CO)C[C@H](C)[C@@H](CN(C)S(=O)(=O)c2ccc(Cl)cc2)OCCCC[C@H](C)O3)cc1 | 0.1 | . | . | -2.1 | . | 0.1
COCC(=O)Nc1ccc2c(c1)C(=O)N(C)C[C@H](OC)[C@@H](C)CN(C)[C@@H](C)CO2 | -2.8 | . | . | 6.6 | . | .
COc1ccc(N2C(=O)CC(Nc3ccc(C(=O)O)cc3)C2=O)cc1OC (stereo not drawn) | -0.9 | -7.6 | 1.0 | . | -11.8 | 42.9*
C=CCn1c(SCC(=O)c2ccc(O)c(O)c2)nnc1-c1ccc(C)cc1 | 43.6* | -3.3 | -3.0 | 1.0 | -9.8 | -0.2
Cc1c(Cl)cccc1NC(=O)Cc1cccs1 | 56.9* | -1.3 | 0.9 | 3.0 | -13.9 | -0.1
C[C@@H]1CN([C@H](C)CO)S(=O)(=O)c2ccc(C#Cc3ccccc3F)cc2O[C@@H]1CN(C)C(=O)Cc1ccccc1 | 19.6*! | . | . | 0.0 | . | 0.1
O=C(Cc1ccccc1)N1C[C@H]2[C@@H](c3ccccc31)[C@@H](CO)N2C(=O)C1CCCC1 | . | . | . | -1.6 | . | .
CCN(C(=O)COC(=O)CNC(=O)c1ccccc1C)C1=CCCCC1 | 23.6* | 6.1 | -1.2 | -2.6 | -1.2 | 0.0
CCOC(=O)C1(Cc2cccc(OC)c2)CCN(CCO)CC1 | -7.2 | 3.9 | -1.1 | 4.9 | -9.0 | 43.5*
CCC(=O)N1CC2(C1)CN(CC1CCOCC1)[C@H](CO)c1c2c2ccc(OC)cc2n1C | . | . | . | . | . | -0.4
COCC(=O)N1[C@@H](CO)[C@H](c2ccccc2)C12CN(C(=O)NC1CCCC1)C2 | -1.3 | . | . | . | . | .
CCC(=O)N(C)C[C@@H]1Oc2cc(C#Cc3ccncc3)ccc2S(=O)(=O)N([C@H](C)CO)C[C@H]1C | 0.0 | . | . | 2.5 | . | 0.1

Screening results from PubChem.
